Each structure is given as a SMILES string. “And” between values parts separate entries of the source, which are not always exact repeats. Identical values can stand only once. This is part of a sample that, as a whole, favours compounds with a hit. Of some 83,000 tested, about 20% had one in any assay.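 48-hour exposure, single concentration, 96-well plates; percent growth endpoint where 0 means no net growth. Active: below 10.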 Unmarked numbers belong to inactive results. The source made the active and inactive calls.

Test systems include SR leukemia; RPMI-8226 leukemia; OVCAR-8 ovarian; OVCAR-5 ovarian; OVCAR-4 ovarian; SK-OV-3 ovarian; IGROV1 ovarian; OVCAR-3 ovarian; HS 578T breast; NCI/ADR-RES ovarian; T-47D breast; BT-549 breast; SW-620 colon; MCF7 breast; HCT-116 colon; HCC-2998 colon; KM12 colon; MDA-MB-468 breast; MDA-MB-435 melanoma.
Common to all, as to experiment: NCI-60 one-dose screen, 48 h (100 = growth as untreated, 0 = no growth, -100 = all killed)
Holding throughout (conditions): 10 µM unless noted

As for `CCCCCCCCOc1cccc(S(=O)(=O)Nc2ccc(C)cc2C(=O)O)c1`, the growth was 90% in the test on SR leukemia; 64.5% with RPMI-8226 leukemia; 95.6% in the test with OVCAR-8 ovarian; 114% in the test on OVCAR-5 ovarian; 90.1% in the test on OVCAR-4 ovarian; 108% in the test with SK-OV-3 ovarian. Further, the growth in the test on IGROV1 ovarian is 99.7%; in the test with OVCAR-3 ovarian it was 102%; in the test with HS 578T breast, 106%; with NCI/ADR-RES ovarian, 97.6%; with T-47D breast it was 105%; in the test on BT-549 breast, 115%. The growth in the test on SW-620 colon is 96.5%; in the test on MCF7 breast, 89.8%; in the test on HCT-116 colon, 85.1%; in the test with HCC-2998 colon, 119%; in the test with KM12 colon, 96.9%; in the test with MDA-MB-468 breast it was 81.8%.
Take `C=C1CCC2C3(C)COC(c4ccccc4)OC3CCC2(C)C1CC(Sc1ccccc1)C1=CCOC1=O` (configuration not stated): the growth in the test on SR leukemia was 8.04% (active); in the test with RPMI-8226 leukemia, 3.18% (active); in the test with OVCAR-8 ovarian it was 12.9%; in the test with OVCAR-5 ovarian it was 58.5%; in the test with OVCAR-4 ovarian, 50.4%; in the test with SK-OV-3 ovarian, 120%. The growth is 58% in the test with IGROV1 ovarian; 44% with OVCAR-3 ovarian; 94.1% in the test with HS 578T breast; -22.7% (active) with NCI/ADR-RES ovarian; 33.1% with T-47D breast; -19% (active) with BT-549 breast. The growth is 14.8% in the test with SW-620 colon; 17% with MCF7 breast; 4.36% (active) in the test on HCT-116 colon; 36.8% with HCC-2998 colon; 47.5% with KM12 colon; 27.3% in the test on MDA-MB-468 breast.
Regarding `O=c1[nH]c(=O)c2c(-c3cc4ccccc4oc3=O)ccnc2[nH]1`, the growth in the test with SR leukemia was 71.8%; in the test on RPMI-8226 leukemia, 95%; in the test with OVCAR-8 ovarian it was 61.6%; in the test on OVCAR-5 ovarian, 111%; in the test on OVCAR-4 ovarian it was 88.3%; in the test on SK-OV-3 ovarian, 71.2%. Further, the growth in the test on IGROV1 ovarian was 79.4%; in the test on OVCAR-3 ovarian, 98.9%; in the test with HS 578T breast, 70.4%; in the test on NCI/ADR-RES ovarian it was 86.9%; with T-47D breast it was 74.2%; in the test on BT-549 breast, 70.2%. The growth in the test on SW-620 colon was 98.9%; with HCT-116 colon it was 88.3%; in the test on HCC-2998 colon, 98.8%; with KM12 colon, 95.4%; in the test on MDA-MB-468 breast, 57.9%.
Turning to `O=c1[nH]c2ccc(Cl)cc2cc1CSc1nccc(-c2ccc(Cl)cc2)n1`, the growth was 88.6% with SR leukemia; 71.3% in the test with RPMI-8226 leukemia; 42.9% in the test on OVCAR-8 ovarian; 66.4% in the test on OVCAR-5 ovarian; 38.9% in the test with OVCAR-4 ovarian; 69.2% in the test on SK-OV-3 ovarian. For the same molecule, the growth in the test with IGROV1 ovarian is 59.3%; in the test with OVCAR-3 ovarian it was 86.6%; with HS 578T breast, 33.8%; in the test on NCI/ADR-RES ovarian, 56.7%; with T-47D breast it was 41.6%; in the test on BT-549 breast it was 23.9%. In addition, the growth in the test with SW-620 colon is 73.4%; with HCT-116 colon it was 30.3%; with HCC-2998 colon, 61.7%; with KM12 colon, 69.7%; with MDA-MB-468 breast, 29.7%.
In the case of `COc1ccc2nc(Nc3cccc(NC(=O)c4ccc(CN5CCCN(C)CC5)c(C(F)(F)F)c4)c3)ccc2c1`, the growth in the test with SR leukemia was 4.09% (active); in the test with RPMI-8226 leukemia, -31.7% (active); in the test with OVCAR-8 ovarian, 2.26% (active); with OVCAR-5 ovarian it was -84.5% (active); with OVCAR-4 ovarian, -94.4% (active); with SK-OV-3 ovarian it was -62.4% (active). The growth in the test on IGROV1 ovarian is -56.4% (active); with OVCAR-3 ovarian, -48.8% (active); in the test on NCI/ADR-RES ovarian, -43.1% (active); in the test with T-47D breast it was -44.6% (active); with BT-549 breast it was -61.4% (active); with MDA-MB-435 melanoma it was -42.8% (active). Also, the growth is -62.8% (active) in the test on MCF7 breast; -47.1% (active) in the test with HCT-116 colon; -62.6% (active) in the test with HCC-2998 colon; -47.5% (active) in the test on KM12 colon; -71.1% (active) in the test on MDA-MB-468 breast.
`Cn1nc(C(F)(F)F)cc1-c1cc(Cl)c(COc2ccc(Cl)cc2)c(-c2ccc(Cl)c(C(F)(F)F)c2)c1O`: the growth with SR leukemia was -32.4% (active); in the test on RPMI-8226 leukemia, -39.2% (active); with OVCAR-8 ovarian it was -25.6% (active); in the test with OVCAR-5 ovarian it was -1.15% (active); in the test with OVCAR-4 ovarian, 13.9%; with SK-OV-3 ovarian, -14.5% (active). Moreover, the growth with IGROV1 ovarian is 5.06% (active); in the test on OVCAR-3 ovarian, -8.73% (active); in the test with NCI/ADR-RES ovarian it was -34.8% (active); in the test with T-47D breast, 13.1%; in the test on BT-549 breast, -51.6% (active); in the test on MDA-MB-435 melanoma, -34.4% (active). Further, the growth in the test on MCF7 breast is -14.3% (active); in the test with HCT-116 colon, -62.2% (active); with HCC-2998 colon, -33.1% (active); with KM12 colon, -19.1% (active); with MDA-MB-468 breast, -23.9% (active).
For the molecule `O=c1oc2ccccc2cc1-c1csc(N=Nc2c(O)[nH]c3ccc(Cl)cc23)n1`, the growth was 96.3% with SR leukemia; 117% with RPMI-8226 leukemia; 110% in the test on OVCAR-8 ovarian; 116% in the test on OVCAR-5 ovarian; 99.5% with OVCAR-4 ovarian; 94.1% in the test with SK-OV-3 ovarian. Further, the growth is 120% with IGROV1 ovarian; 102% with OVCAR-3 ovarian; 99.2% with HS 578T breast; 103% in the test on NCI/ADR-RES ovarian; 93.6% in the test with T-47D breast; 104% in the test with BT-549 breast. In addition, the growth in the test with SW-620 colon was 109%; with MCF7 breast it was 81.4%; with HCT-116 colon it was 106%; in the test on HCC-2998 colon, 103%; in the test with KM12 colon, 103%; in the test with MDA-MB-468 breast, 106% and 94.5%.
For the molecule `CC1=C(C(=O)c2ccccc2)C(c2ccc(-n3cncn3)cc2)n2c(nc3ccccc32)N1` (configuration not stated), the growth in the test with SR leukemia was 76.9%; in the test on RPMI-8226 leukemia, 63.4%; in the test on OVCAR-8 ovarian, 91.4%; in the test with OVCAR-5 ovarian, 97.3%; in the test on OVCAR-4 ovarian, 71.8%; in the test with SK-OV-3 ovarian it was 79.3%. Moreover, the growth was 83.1% with IGROV1 ovarian; 107% in the test on OVCAR-3 ovarian; 85.6% with NCI/ADR-RES ovarian; 83.6% in the test on T-47D breast; 67.4% with BT-549 breast; 94% in the test with MDA-MB-435 melanoma. The growth in the test on MCF7 breast is 66.7%; in the test on HCT-116 colon, 73%; with HCC-2998 colon it was 109%; with KM12 colon, 94.6%; in the test with MDA-MB-468 breast it was 95.6%.
For `CC(=O)Nc1ccc(-n2cnc3cc(-c4ccc(O)cc4)ccc32)cc1C(F)(F)F`, the growth in the test with SR leukemia was 16.3%; in the test with RPMI-8226 leukemia, 16.6%; in the test with OVCAR-8 ovarian it was 16.1%; with OVCAR-5 ovarian it was 37.9%; with OVCAR-4 ovarian, 40.8%; in the test on SK-OV-3 ovarian it was 56.3%. Moreover, the growth is 35.1% in the test with IGROV1 ovarian; 24.7% with OVCAR-3 ovarian; 0.862% (active) in the test on HS 578T breast; 16.3% with NCI/ADR-RES ovarian; 20.5% in the test on T-47D breast; 32.5% in the test with BT-549 breast. The growth in the test on SW-620 colon is 22.3%; with MCF7 breast it was 18.4%; with HCT-116 colon, 31%; in the test on HCC-2998 colon, 33.9%; in the test on KM12 colon, 3.46% (active); with MDA-MB-468 breast it was 8.18% (active).

The record behind these values is PubChem BioAssay (NCI).
